# Assay outcomes: PubChem, National Center for Advancing Translational Sciences (NCATS)
# This excerpt belongs to a sample that is enriched for hits.
# Pf Dd2 inh – blocks in vitro growth of P. falciparum Dd2. P. falciparum Dd2 growth, SYBR Green, 72 h. Potency, µM (doses to about 28.9 µM), for the others: top-dose activity, negative = inhibition, usual class: inhibitors. hit rate 4.3% among 120,000. AID 1347417; active means well fitted inhibition curve with a large enough effect;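 further: plate controls were DMSO vehicle for no effect and reference drug for full effect; nearly all actives have a fitted effect of over 65% in size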
#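 Infected erythrocytes (Dd2, 0.3% parasitemia, 2.5% hematocrit final) are added to compound in RPMI-1640/Albumax II medium, grown 72 h at 37C in low oxygen, then lysed with saponin/Triton-X containing SYBR Green and read by fluorescence.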
# Starred values were filed as active, the others as inactive; i = inactive; [ ] = another dose, or the depositor's remark. Potency means the concentration at half of the fitted maximal effect.
SMILES,Pf Dd2 inh
COCc1noc([C@@H]2CC(F)(F)CN2C(=O)c2cccc(C#N)c2)n1,13%
CCN1C(=O)C2CC3(CCN(C(=O)NC)CC3)CN2C1=O (stereo unspecified),10%
Cc1cnc(C2CCOCC2)n1C1CCN(C(=O)Nc2ccc3c(c2)OCCO3)CC1,7.9µM*
O=C1COc2ccc(-c3ccsc3)nc2CN1Cc1ccccc1,-5%[44.1 µM]
O=C(Cc1ccsc1)NC1CCCN(c2cc(-c3ccc(F)cc3)[nH]n2)C1 (stereo unspecified),i
O=C(c1ccccc1OCC1CCCN(CCCc2ccccc2)C1)N1CCCC1 (stereo unspecified),i
CC(=O)N1CCN(CC[C@H]2CN(C(=O)c3ccc(C(F)(F)F)cc3)CC[C@H]2CC(=O)O)CC1,11%
OCc1cccc(-c2ccc3ncc(Nc4ccnc(N5CCOCC5)c4)n3n2)c1,i
CCCNC(=O)c1nnn2cc(C)[nH]c(=O)c12,61%
O=C(Cc1ccccc1F)NCCC1CCN(C(=O)Nc2ccc(F)cc2F)CC1,i
Cc1noc([C@@H](C)NC(=O)Nc2cccnc2)c1C(=O)O,-4%[44.1 µM]
FC(F)(F)c1cccc(C2=NOC3(CCN(Cc4ccncc4)CC3)C2)c1,-19%
O=C(C1CCCCCC1)N1CCC(n2cc(C3CCCCC3)nn2)CC1,-23%
O=C(NCc1ccco1)N1CC(c2noc(C3CCCN3CC3CC3)n2)C1 (stereo unspecified),i
CS(=O)(=O)N1CCCN(C(=O)C2CCC2)CCNC(=O)CC1c1ccccc1 (stereo unspecified),-15%
Cc1ncoc1C(=O)N[C@H](c1ccc2c(c1)CCO2)C1CC(O)C1 (stereo partly specified),5%
CC(=O)NCC(=O)N1Cc2ccccc2CC2(CCCN2Cc2ccccc2)C1 (stereo unspecified),-17%
Cc1ccc(C)c(NC(=O)C(C)N(c2ccccc2)S(C)(=O)=O)c1 (stereo unspecified),33%
Cn1ncc(N2CCC(NC(=O)Cc3ccc(F)cc3)CC2)cc1=O,-11%
COc1ccc(-c2ccc3ncc(Nc4ccc5c(c4)OCCO5)n3n2)cc1OC,i
O=C(c1ccn[nH]1)N1CCC(c2noc(COc3ccc(F)cc3)n2)C1 (stereo unspecified),i
COc1ccc(CCC(=O)NCCC2CCN(C(=O)Nc3ccc(C)cc3)CC2)cc1,i
Cc1ccc(CN2CCC(Cc3nc(-c4cccnc4)n[nH]3)C2)cc1C (stereo unspecified),i
Cc1ccccc1Cn1c(CN2CCC(C(=O)NCCN(C)C)CC2)cc2ccccc21,1µM*
Cc1nnc([C@@H]2CC(F)(F)CN2C(=O)c2nn(C)c3ccccc23)o1,-9%
SMILES,Pf Dd2 inh
CCCC(=O)N1Cc2ccccc2CC2(CCCN2Cc2ccncc2)C1 (stereo unspecified),8.9µM*
O=C(CSc1n[nH]c(-c2ccccc2)n1)N1CCN(c2ccc(F)cc2)CC1,5%
O=C1CC2(CCN([S+](=O)([O-])c3cccc(C(F)(F)F)c3)CC2)Oc2cc(Cl)ccc21,i
Cc1noc([C@@H]2CN(C(=O)CC(C)(C)C)C[C@H]2CO)n1,1%
COC(=O)c1ccc(NC(=O)Cn2nc3n(c2=O)CCCC3)cc1,i
CN(C)c1ccc(CNC(=O)C2CCN(S(=O)(=O)c3ccc4c(c3)oc(=O)n4C)CC2)cc1,15%
COC[C@@H]1CN(C(=O)c2c(C)noc2C)C[C@H]1c1ccncc1,34%
COc1ccc(N2CC(NC(=O)c3ccc(S(=O)(=O)N4CCCCC4)cc3)CC2=O)cc1OC (stereo unspecified),i
COCCOCC(=O)N1CC(Oc2ccccc2-c2nc(C3CC3)no2)C1,-10%
CS(=O)(=O)N1CC2(CCCN2Cc2cccc(C(N)=O)c2)Cc2ccccc21 (stereo unspecified),14µM*
COc1cc(C(=O)N2CCC[C@H]2c2nc(-c3ccc(F)cc3)no2)cc(OC)c1OC,35%
O=C([C@@H]1C[C@H](Oc2ccccc2)CN1C(=O)c1cnccn1)N1CCOCC1,-21%
C=CCN(C)C[C@H]1CN2CC[C@H]1C[C@@H]2CNS(=O)(=O)c1ccc(C)cc1,11µM*
O=C1N(c2ccccc2)c2ccccc2C12CCN(Cc1ccccc1)C2 (stereo unspecified),11µM*
Cc1ccc([C@@H]2CN(C(=O)c3snnc3C)[C@@H]3C4CCN(CC4)[C@@H]32)cc1,14µM*
CN1C(=O)C(CC(=O)N2CCCCC2)=C2CCCCC21 (stereo unspecified),i
CN1CC(c2ccccc2)CC2(CCN(C(=O)C3CCOCC3)CC2)C1 (stereo unspecified),-9%
N=c1n(CCN2CCCCC2)c2ccccc2n1CC(O)COc1ccc(Cl)cc1Cl (stereo unspecified),1µM*
O=C(N1CCC(c2n[nH]c(=O)n2-c2ccccc2)CC1)C1(c2ccccc2)CC1,-9%
COCCn1cc(CN2CCN(Cc3cccc(F)c3)CC2)ccc1=O,i
CN1CCC(NC2(Cc3cc(-c4ccccn4)on3)COC2)CC1,13%[44.1 µM]
Cc1ccc2cc3cc(C(=O)N(C)c4ccccc4C)oc3nc2c1,11µM*
O=C(CCc1ccccc1)N1CCC(c2noc(-c3cnccn3)n2)C1 (stereo unspecified),12%[5.79 µM]
O=C1CCCN1CCCN1C(=O)[C@@H]2C[C@@H](O)CN2C2(CN(Cc3ccc(Cl)cc3)C2)C1=O,15%
Cc1cc(Nc2ccc(Cl)cc2C)nc(-n2nc(C)cc2C)n1,3.5µM*
SMILES,Pf Dd2 inh
Cc1cc(C(=O)Nc2ccc([C@H]3OCC(=O)N(CC(C)C)[C@@H]3CO)cc2)n(C)n1,i
Cc1c(C(=O)NCCN(C)C)oc2c1-c1nn(Cc3cccc(Cl)c3)cc1CC2,-7%
CCc1nnc2n1N(C(C)=O)C(c1ccc(C(C)(C)C)cc1)=C(C(C)=O)S2,3.2µM*
CCC(CC)c1cc([C@H]2CN3CC[C@H]2C[C@@H]3COC(=O)Nc2ccccc2)nc(-c2ccncc2)n1,-13%
COC(=O)c1ccc2nc(CO[C@H]3CN(C(C)=O)C[C@H]3F)[nH]c2c1,2%[44.1 µM]
COCC(=O)N(C1CCOCC1)C1CCN(S(=O)(=O)c2cccnc2)CC1,28%
Cc1cccnc1C(=O)NC1CCN(c2ccc(=O)n(C)n2)CC1,-1%
COc1cccc(-c2ccc3c(N)c(C(=O)Nc4ccc(Cl)cc4F)sc3n2)c1,23%
Cc1ccc(CN2CCc3nc(C(=O)NCc4cccc(F)c4)oc3CC2)o1,-7%[44.1 µM]
CC1(c2ccccc2)N(Cc2ccccc2C#N)C(=O)OC12CCN(C(=O)Cc1ccc(O)cc1)CC2 (stereo unspecified),i
Cc1ccc(C(=O)N2CCC(CCC(=O)NCc3nc4ccccc4n3C)CC2)cc1,-40%
CC1(C(=O)NCc2cccnc2)COCc2cnc(Nc3ccccc3)nc21 (stereo unspecified),4%[44.1 µM]
O=C1Nc2ccccc2C12CCN(Cc1ccsc1)CC2,13%[44.1 µM]
CCSc1nc(-c2ccccc2)nc2c1Cc1c(CO)cnc(C)c1O2,11%
CCOC(=O)C1(Cc2ccccc2C)CCCN(C(=O)c2cc[n+]([O-])cc2)C1 (stereo unspecified),-21%
O=C(COc1ccccc1)Nc1ccc2c(c1)CN(CCc1ccc(F)cc1)C(=O)CO2,i
Cc1cc(-c2nc(-c3c(C)noc3C)cc3cc(C)oc23)ccn1,11µM*
CC(C)n1ccnc1CN1CCc2onc(-c3ccc(Cl)cc3)c2C1,13µM*
